# Vif inh: HIV Vif inhibition; HEK293T cells, Vif self-association by quenched fluorescence, imaging, 24 h; inhibition, % at 7.49 µM; hit rate 0.35% among 340,000; in the data active = inhibition above about 50%, passing the limit was not always enough
# esBAF inh: blocks esBAF chromatin remodeling in mouse ES cells | reporter increase, % at 12.5 µM | Bmi1-luciferase knock-in reporter, 24 h; 100% = twice the neutral-well signal | hit rate 2% among 350,000; in the data active = activation above about 40%;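 also: 0% = median of the plate's neutral control wells and 100% = double that signal; a rise in the Bmi1 reporter signal indicates esBAF inhibition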
# Glyco luc inh: N-linked glycosylation inhibition. D54 ERlucT glycosylation luciferase reporter, 24 h; percent of 100 nM tunicamycin response. reporter increase, % at 12.5 µM. hit rate 0.23% among 360,000. AID 588692;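 active = mean luciferase reporter signal, scaled so untreated is 0 and the glycosylation-blocking control 100, at or above a set limit in every replicate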;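 also: luciferase carries N-glycosylation sites so blocking glycosylation raises the light; 0% = median of neutral control wells and 100% = median of 100 nM tunicamycin wells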
# MITF TRPM1 HTS: MITF TRPM1 promoter activation in melanoma cells; SK-MEL-5 TRPM1-promoter luciferase, 24 h; % of positive control, neutral wells = 0; activation, % at 12.5 µM; hit rate 0.75% among 300,000;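 active = mean activation of at least 80% with every replicate also reaching 80%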;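 also: 0% = neutral control wells and 100% = parthenolide positive control wells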
# Wnt bcat act: activators of Wnt/beta-catenin signaling | AID 743398 | Wnt/beta-catenin reporter cell assay, activator, plate reader | hit rate 1.2% among 300,000 | activation, % at 9.35 µM; in the data active = activation above about 30%, passing the limit was not always enough;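 also: 0% = neutral control wells and 100% = positive control wells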
# PvdQ acylase: blocks Pseudomonas aeruginosa PvdQ acylase activity; purified PvdQ acylase, fluorescence plate reader; inhibition, % at 10 µM; hit rate 0.063% among 340,000; AID 488965; in the data active = inhibition above about 30%, passing the limit was not always enough;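 also: 0% = vehicle neutral wells and 100% = reference inhibitor wells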
# Numbers without * were called inactive; ? = inconclusive; nt = not tested or not shown. Most compounds without a hit are left out; they make up all but 2.9% or so of the library.
SMILES,Vif inh,esBAF inh,Glyco luc inh,MITF TRPM1 HTS,Wnt bcat act,PvdQ acylase
Cc1cc(CNC(=O)c2cccc(OC3CCN(S(=O)(=O)N(C)C)CC3)c2)on1,-3.4,71.3*,-2.8,36.2,2.1,-13.6
C[C@@H]1CCCCO[C@H](CN(C)C(=O)NC2CCCCC2)[C@H](C)CN([C@@H](C)CO)C(=O)c2cc(NC(=O)CCCN(C)C)ccc2O1,nt,-2.4,nt,nt,nt,nt
Cc1nc(SCc2ccccc2)nc2c1CCC2,1.3,99.8*,-5.4,93.4*,16.5,-8.6
COc1ccc(N2Cc3ccccc3C2=NC(=O)c2cncc(Br)c2)cc1,6.9,nt,0.0,41.0,0.6,3.0
Cc1ccsc1/C=N/N1CCN(c2ccccn2)CC1,-1.8,nt,-1.7,nt,12.5,-2.0
Cc1cc(C)c2c(N)c(C(=O)NNC(=O)c3ccccc3)sc2n1,3.1,66.4*,1.9,37.1,7.2,-16.9
NC(=O)c1cccc(-c2csc(C(O)c3ccccc3)n2)c1 (stereo not drawn),13.2,11.5,2.2,nt,1.9,nt
Cc1ccc2[nH]c3c(c2c1)CCC3=O,nt,10.8,2.0,-6.4,nt,-9.9
COc1cc(NC(=O)CSc2nnnn2Cc2ccccc2)cc(OC)c1,-6.3,nt,0.2,0.9,-2.6,12.3
Cc1nc2ccc(-c3nc4cc(N)ccc4o3)cc2[nH]1,-4.7,-45.8,-11.6,-5.4,33.3*,-11.0
C[C@@H]1CN([C@H](C)CO)C(=O)Cc2cc(NC(=O)Cn3cnnn3)ccc2O[C@H]1CN(C)C(=O)NC1CCCCC1,nt,1.3,nt,nt,nt,nt
CCOC(=O)c1ccc(OS(=O)(=O)c2ccccc2)c(OC)c1,-9.5,nt,-5.4,?,54.4*,-9.2
O=C(NCC1CCCO1)c1ccccc1 (stereo not drawn),17.1,-5.9,1.4,-8.0,-0.2,-12.6
COc1cccc(-c2cc(C(=O)Nc3ccccc3)c3ccccc3n2)c1,-8.2,nt,1.9,nt,4.3,nt
CC1(C)CCC(=O)N2CC[C@H]3C[C@H](OC(=O)Nc4ccc5c(c4)OCO5)C[C@@H]1[C@H]32,-3.5,37.9,-9.9,104.1*,14.3,-4.7
CCCn1c(NC(=S)Nc2ccccc2)nc2ccccc21,-2.9,10.6,0.5,16.0,nt,3.1
O=C(COC(=O)c1cccc(Cl)c1Cl)NC1CCCC1,-4.6,7.1,1.0,11.8,-0.3,-1.3
COc1ncc(-c2cccc3nccn23)c(OC)n1,3.4,-14.0,1.6,nt,-1.0,nt
c1ccc(-c2ccc(OCCOCCn3cncn3)cc2)cc1,-3.1,61.9*,1.1,68.2,nt,-13.7
CCOC(=O)C1(Cc2cccc(OC)c2)CCCN(C(=O)c2ccccc2C)C1 (stereo not drawn),-3.2,nt,-0.4,72.4,35.4*,-13.4
Cc1ccc(OCc2cc(C(=O)N3CCN(C4CCCCC4)CC3)no2)cc1C,2.8,55.2*,-1.8,35.8,11.3,-9.2
COc1cc(/C=C2/CCC/C(=C\c3cc(O)c(OC)c(Cl)c3)C2=O)cc(Cl)c1O,6.9,-53.3,34.7*,-10.0,41.4*,5.6
CCCCN1CCc2c([nH]c3ccc(C)cc23)C1=O,6.2,?,-5.6,67.1,36.6*,-11.0
C[C@H]1CN([C@@H](C)CO)C(=O)c2cc(NS(=O)(=O)c3ccc(F)cc3)ccc2O[C@H]1CN(C)Cc1ccccc1,nt,-2.4,nt,nt,nt,nt
CN(C)c1ncnc2c1ncn2CCn1cnc2c(N(C)C)ncnc21,6.8,0.0,-1.1,-4.1,-0.2,-6.8
SMILES,Vif inh,esBAF inh,Glyco luc inh,MITF TRPM1 HTS,Wnt bcat act,PvdQ acylase
NC(=O)c1cc2ccccc2oc1=NCc1ccccc1,nt,5.9,-5.7,6.7,nt,-8.3
CN=C1S/C(=C\c2ccc(SC)cc2)C(=O)N1C,9.6,35.2,-1.1,50.6,7.8,48.2*
CCOc1ccc(-c2nnc3n2N=C(c2ccc(OC)cc2)CS3)cc1,50.4*,4.7,2.7,nt,nt,-9.0
C[C@H]1CN([C@@H](C)CO)C(=O)c2cc(NC(=O)Nc3cccc4ccccc34)ccc2O[C@@H]1CN(C)S(=O)(=O)c1ccc(Cl)cc1,nt,0.1,nt,nt,nt,nt
CCn1nc(C)c(Br)c1-c1nc(-c2cccc(C)c2)no1,3.5,1.1,0.3,nt,3.2,nt
NC(=O)c1ccccc1OCC(=O)Nc1ccc2c(c1)OCCO2,-3.0,?,1.1,95.9*,22.4,-16.0
CCC(=O)N(C)C[C@@H]1Oc2ncc(-c3ccc(C#N)cc3)cc2C(=O)N([C@H](C)CO)C[C@@H]1C,nt,0.9,nt,nt,nt,nt
